Targets with a hit are over-represented here; the source holds about 7,900 in all. About 0.6% of all pairs of compound and target were hits. Unmarked numbers belong to inactive results.

Chain of UniProt Q86WC4 (Q86WC4 whole entry, looked up): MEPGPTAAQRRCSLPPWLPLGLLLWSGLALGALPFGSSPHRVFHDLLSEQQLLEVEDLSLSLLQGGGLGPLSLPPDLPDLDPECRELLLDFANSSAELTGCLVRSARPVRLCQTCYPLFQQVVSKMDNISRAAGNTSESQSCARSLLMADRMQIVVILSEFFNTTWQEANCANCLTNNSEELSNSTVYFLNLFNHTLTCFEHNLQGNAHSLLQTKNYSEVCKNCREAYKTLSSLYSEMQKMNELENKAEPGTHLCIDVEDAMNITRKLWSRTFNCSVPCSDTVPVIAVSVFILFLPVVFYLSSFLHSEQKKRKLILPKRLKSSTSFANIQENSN
Chain of UniProt Q9UMY1 (Q9UMY1 whole entry, looked up): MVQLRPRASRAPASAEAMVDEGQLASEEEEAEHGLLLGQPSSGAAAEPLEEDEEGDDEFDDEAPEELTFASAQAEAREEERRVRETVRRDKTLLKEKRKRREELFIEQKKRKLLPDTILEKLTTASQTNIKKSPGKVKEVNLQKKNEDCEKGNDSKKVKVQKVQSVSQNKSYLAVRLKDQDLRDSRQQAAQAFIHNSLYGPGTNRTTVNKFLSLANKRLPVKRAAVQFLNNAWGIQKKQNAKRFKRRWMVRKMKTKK
Chain of UniProt O95747 (O95747 whole entry, looked up): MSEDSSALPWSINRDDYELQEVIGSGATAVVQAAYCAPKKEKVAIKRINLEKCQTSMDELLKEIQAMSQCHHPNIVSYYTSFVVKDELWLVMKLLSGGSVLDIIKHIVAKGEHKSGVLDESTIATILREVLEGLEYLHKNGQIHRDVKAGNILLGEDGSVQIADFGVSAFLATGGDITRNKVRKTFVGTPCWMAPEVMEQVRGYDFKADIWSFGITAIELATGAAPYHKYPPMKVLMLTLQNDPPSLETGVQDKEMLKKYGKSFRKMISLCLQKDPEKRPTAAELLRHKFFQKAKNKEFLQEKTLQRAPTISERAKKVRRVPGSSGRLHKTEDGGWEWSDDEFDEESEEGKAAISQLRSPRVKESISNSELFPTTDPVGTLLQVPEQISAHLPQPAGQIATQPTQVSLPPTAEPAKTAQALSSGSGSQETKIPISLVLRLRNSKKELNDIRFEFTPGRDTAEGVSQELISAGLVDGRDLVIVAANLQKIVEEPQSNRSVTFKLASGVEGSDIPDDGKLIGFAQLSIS
Chain of UniProt Q9H1E3 (Q9H1E3 whole entry, looked up): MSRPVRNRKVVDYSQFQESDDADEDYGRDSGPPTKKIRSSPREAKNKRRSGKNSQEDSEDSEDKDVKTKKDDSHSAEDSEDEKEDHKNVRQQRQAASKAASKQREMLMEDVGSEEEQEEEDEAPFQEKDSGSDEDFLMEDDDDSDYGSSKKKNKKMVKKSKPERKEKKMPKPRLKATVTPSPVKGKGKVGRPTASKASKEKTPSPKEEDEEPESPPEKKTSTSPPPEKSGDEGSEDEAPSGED
Chain of UniProt O43181 (O43181 whole entry, looked up): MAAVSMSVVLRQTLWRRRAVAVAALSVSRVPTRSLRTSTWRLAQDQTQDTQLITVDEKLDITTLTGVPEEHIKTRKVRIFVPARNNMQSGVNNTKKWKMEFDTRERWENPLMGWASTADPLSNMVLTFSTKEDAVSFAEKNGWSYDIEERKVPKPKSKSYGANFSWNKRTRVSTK
Chain of UniProt Q13153 (Q13153 whole entry, looked up): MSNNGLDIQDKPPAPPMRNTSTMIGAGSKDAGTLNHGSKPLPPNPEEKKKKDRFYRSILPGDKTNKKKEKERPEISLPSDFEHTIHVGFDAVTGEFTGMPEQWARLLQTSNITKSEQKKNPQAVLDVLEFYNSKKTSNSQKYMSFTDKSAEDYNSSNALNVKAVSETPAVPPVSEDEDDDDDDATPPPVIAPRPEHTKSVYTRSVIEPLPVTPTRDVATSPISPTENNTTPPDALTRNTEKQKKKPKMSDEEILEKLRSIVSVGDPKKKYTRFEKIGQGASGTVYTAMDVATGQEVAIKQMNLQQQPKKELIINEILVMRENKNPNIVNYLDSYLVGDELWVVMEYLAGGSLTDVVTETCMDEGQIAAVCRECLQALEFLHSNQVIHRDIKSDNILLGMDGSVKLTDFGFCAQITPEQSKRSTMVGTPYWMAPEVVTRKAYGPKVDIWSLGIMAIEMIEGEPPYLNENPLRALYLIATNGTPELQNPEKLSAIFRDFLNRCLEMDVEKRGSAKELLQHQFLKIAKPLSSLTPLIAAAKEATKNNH
Chain of UniProt Q16795 (Q16795 whole entry, looked up): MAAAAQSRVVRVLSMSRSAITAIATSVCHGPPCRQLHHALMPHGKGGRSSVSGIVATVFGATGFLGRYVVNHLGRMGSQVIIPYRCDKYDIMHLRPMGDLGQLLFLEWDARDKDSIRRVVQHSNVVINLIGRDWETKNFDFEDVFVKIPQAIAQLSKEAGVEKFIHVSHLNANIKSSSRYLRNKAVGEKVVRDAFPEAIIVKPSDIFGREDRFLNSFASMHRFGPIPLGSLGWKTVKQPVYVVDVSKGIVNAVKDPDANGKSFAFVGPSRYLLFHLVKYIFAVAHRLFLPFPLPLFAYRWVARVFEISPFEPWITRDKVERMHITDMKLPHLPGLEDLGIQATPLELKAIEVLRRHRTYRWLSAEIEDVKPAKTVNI
Chain of UniProt Q9H081 (Q9H081 whole entry, looked up): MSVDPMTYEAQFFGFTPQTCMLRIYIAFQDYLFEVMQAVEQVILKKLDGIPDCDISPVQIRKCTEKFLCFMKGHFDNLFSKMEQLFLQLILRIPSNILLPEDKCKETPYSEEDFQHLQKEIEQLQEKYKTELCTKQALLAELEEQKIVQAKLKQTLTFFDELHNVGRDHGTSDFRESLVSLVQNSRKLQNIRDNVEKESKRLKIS
Chain of UniProt Q9BT67 (Q9BT67 whole entry, looked up): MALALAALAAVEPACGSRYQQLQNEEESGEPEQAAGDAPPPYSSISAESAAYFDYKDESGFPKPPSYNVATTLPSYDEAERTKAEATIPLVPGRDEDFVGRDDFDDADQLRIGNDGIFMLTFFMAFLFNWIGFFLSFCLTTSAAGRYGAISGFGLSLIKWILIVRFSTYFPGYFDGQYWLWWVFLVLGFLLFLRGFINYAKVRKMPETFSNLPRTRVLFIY
Chain of UniProt Q9NZT2 (Q9NZT2 whole entry, looked up): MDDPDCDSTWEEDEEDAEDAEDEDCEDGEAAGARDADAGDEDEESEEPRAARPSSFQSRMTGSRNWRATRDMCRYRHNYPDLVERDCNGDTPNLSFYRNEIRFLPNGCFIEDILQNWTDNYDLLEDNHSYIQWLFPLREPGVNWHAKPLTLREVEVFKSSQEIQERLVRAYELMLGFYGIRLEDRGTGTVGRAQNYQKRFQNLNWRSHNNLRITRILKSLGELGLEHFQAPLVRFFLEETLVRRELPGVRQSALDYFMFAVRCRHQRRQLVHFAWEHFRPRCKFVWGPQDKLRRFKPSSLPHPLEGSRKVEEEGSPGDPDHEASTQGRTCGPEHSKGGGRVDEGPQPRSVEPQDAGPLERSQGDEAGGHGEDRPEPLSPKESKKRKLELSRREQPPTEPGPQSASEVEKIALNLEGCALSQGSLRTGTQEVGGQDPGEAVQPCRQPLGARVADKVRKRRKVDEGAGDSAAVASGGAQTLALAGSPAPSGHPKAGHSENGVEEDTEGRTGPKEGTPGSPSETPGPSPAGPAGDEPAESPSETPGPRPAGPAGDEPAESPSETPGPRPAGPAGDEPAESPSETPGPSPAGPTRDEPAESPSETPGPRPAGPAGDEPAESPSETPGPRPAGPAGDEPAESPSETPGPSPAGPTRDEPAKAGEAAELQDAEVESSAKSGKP
Chain of UniProt O43809 (O43809 whole entry, looked up): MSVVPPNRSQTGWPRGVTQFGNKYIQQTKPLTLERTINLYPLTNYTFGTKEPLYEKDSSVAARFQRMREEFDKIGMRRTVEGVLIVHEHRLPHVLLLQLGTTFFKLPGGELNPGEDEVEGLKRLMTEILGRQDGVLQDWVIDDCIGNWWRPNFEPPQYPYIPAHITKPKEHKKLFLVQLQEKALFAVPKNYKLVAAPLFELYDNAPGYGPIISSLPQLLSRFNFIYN
Chain of UniProt P49914 (P49914 whole entry, looked up): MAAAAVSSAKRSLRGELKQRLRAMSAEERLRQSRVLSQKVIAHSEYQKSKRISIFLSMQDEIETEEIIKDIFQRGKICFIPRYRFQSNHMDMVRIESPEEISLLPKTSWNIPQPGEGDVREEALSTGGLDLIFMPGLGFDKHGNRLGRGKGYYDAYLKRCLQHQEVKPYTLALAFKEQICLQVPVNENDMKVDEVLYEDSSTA
Chain of UniProt Q92692 (Q92692 whole entry, looked up): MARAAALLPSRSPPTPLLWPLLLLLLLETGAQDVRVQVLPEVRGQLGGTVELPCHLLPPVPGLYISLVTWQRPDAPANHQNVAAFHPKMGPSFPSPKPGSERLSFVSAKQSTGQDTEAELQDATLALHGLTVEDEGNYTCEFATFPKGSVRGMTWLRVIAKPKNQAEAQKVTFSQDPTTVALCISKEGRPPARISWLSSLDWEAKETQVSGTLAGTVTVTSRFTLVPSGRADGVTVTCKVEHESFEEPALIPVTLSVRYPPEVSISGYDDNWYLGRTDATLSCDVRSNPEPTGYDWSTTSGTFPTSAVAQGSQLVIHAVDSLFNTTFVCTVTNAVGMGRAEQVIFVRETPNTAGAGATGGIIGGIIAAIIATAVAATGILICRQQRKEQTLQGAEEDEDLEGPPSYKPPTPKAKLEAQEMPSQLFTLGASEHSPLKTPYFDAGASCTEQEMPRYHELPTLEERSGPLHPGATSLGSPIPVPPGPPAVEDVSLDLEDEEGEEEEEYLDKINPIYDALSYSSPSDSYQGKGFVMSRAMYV
Chain of UniProt Q9BWT6 (Q9BWT6 whole entry, looked up): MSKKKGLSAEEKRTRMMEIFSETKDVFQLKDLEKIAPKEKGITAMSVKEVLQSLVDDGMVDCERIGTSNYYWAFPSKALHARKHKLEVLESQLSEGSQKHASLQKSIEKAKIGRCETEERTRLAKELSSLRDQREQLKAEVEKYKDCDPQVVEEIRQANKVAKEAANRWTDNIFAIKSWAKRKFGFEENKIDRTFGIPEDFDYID

Compound in the assay: NC(=O)Nc1cc(-c2cccc(F)c2)sc1C(=O)N[C@H]1CCCNC1
Briefly: log2 fold change, soluble protein after heating vs DMSO (PISA); higher = thermal stabilisation; K562 cells, 10 uM, 30 min; active = over 0.2 and 3.5 SD of the protein, either way, in both replicates (recomputed). The gist of the method:
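Values are thermal stability changes relative to control samples and are taken from duplicates. They are stated as log2 fold changes. Before quantification by TMTpro 16plex LC-MS/MS with equalised channel sums, K562 cells at 2×10^6 cells/mL were treated with 10 μM compound for 30 min, heated in aliquots for 3 min across 48°C-58°C, pooled, extracted in PBS with 0.5% NP-40 at 4°C, and centrifuged at 21,000xg for 90 min to give the soluble supernatant.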
Regarding MORC3 (UniProt Q14149), the log2 fold change was 0.024.
In the case of MRPS31 (UniProt Q92665) it was -0.001; in that of MRPS9 (UniProt P82933), -0.03; in that of NDUFA9 (UniProt Q16795), -0.025.
With OSTM1 (UniProt Q86WC4) the figure was -0.035; with MRPS24 (UniProt Q96EL2), -0.015; with NDUFS4 (UniProt O43181), -0.015.
For the target OXSR1 (UniProt O95747), the log2 fold change is -0.014.
MIS12 (UniProt Q9H081): the log2 fold change is 0.016.
With NGLY1 (UniProt Q96IV0) the figure was -0.073; with MND1 (UniProt Q9BWT6), -0.024; with NOL7 (UniProt Q9UMY1), 0.107.
In the case of NDFIP1 (UniProt Q9BT67) it was 0.104; in that of MTHFS (UniProt P49914), -0.021.
With MRPL50 (UniProt Q8N5N7) the figure was 0.024.
For the target NEDD4L (UniProt Q96PU5), the log2 fold change was -0.045.
With NUCKS1 (UniProt Q9H1E3), the log2 fold change is -0.405 (active).
Turning to MOV10 (UniProt Q9HCE1), the log2 fold change was 0.007.
In the case of NUDT21 (UniProt O43809) it was -0.042; in that of OGFR (UniProt Q9NZT2), 0.049; in that of MSH6 (UniProt P52701), -0.033.
For the target NECTIN2 (UniProt Q92692), the log2 fold change is 0.
Consider MKNK1 (UniProt Q9BUB5), for which the log2 fold change was 0.226.
For PAK1 isoform 2 (UniProt Q13153), the log2 fold change is -0.067.

Source of the values: the supplement of paper PMC10849652.
